Test results reported in PubChem BioAssay (NCI).
This is part of a sample that, as a whole, favours compounds with a hit. Of some 83,000 tested, about 20% had one in any assay.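 Single-dose data. Exposure time 48 hours. Values below 10 considered active.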 Unmarked numbers belong to inactive results. Calls of active or inactive are those of the source.

system: NCI-H522 lung; test: NCI-60 one-dose screen, 48 h (100 = growth as untreated, 0 = no growth, -100 = all killed); conditions: 10 µM unless noted
Experimental: Growth inhibition of the NCI-H522 human Non-Small Cell Lung tumor cell line is measured as a screen for anti-cancer activity. Cells are grown in 96 well plates and exposed to the test compound for 48 hours. Compounds are tested at a single concentration, which is 10^-5 M for most compounds. The reported endpoint is percent growth (GI% or GIPRCNT), where numbers from 0 - 100% represent growth inhibition, and numbers from -100% - 0 represent cell death. For example, a value of 40 represents 60% growth inhibition. A value of 0 means no net growth occurred over the course of the experiment. A value of -40 indicates 40% of cells at the beginning of the experiment died by the end of the experiment. A value of -100 means all cells are dead at the end of the experiment.
NCI-60 Human Tumor Cell Lines Screen was performed using the standard one-dose NCI protocol, which is described in more detail at https://dtp.cancer.gov/discovery_development/nci-60/default.htm.
Compounds with GIPRCNT values below 10 were considered active. Activity score was based on GIPRCNT using the following formula: […]
Score is 0 for GIPRCNT values of 100 or above, 50 for GIPRCNT values of 0, and 100 for GIPRCNT values of -100.

Compound | growth
COc1ccc(-n2c(C)nc3c(c(C)nn3-c3ccccc3)c2=O)cc1 | -14% (active)
CCC(c1ccccc1)C(CC)c1ccc(O)c(O)c1 (stereo not given) | 85.2%
O=c1[nH]c(-c2ccccn2)nc2sc3c(c12)CCCCC3 | 20.8%
CCCCCCCCCCCCCCCC[N+]1(CC)CCCC1 | -73.7% (active)
COc1cccc(-c2cn3c(ccc4ccccc43)n2)c1 | 15.9%
COC1=CC(=O)C(OC)=C(OC)C1=O | 100%
COc1cc(NCCCCCN=C(N)NC(N)=NC(C)C)c2ncccc2c1 | -16.1% (active)
O=C1C=CC(Nc2ccccc2[N+](=O)[O-])C1Nc1ccccc1[N+](=O)[O-] (stereo not given) | -90.1% (active)
COCCCNc1nc(NC(=O)c2ccc(F)cc2C)cc(-c2cccnc2)n1 | 78.6%
O=c1ccc2cc3ccccc3cc2[nH]1 | 98.8%
CCN(CC)c1ccc(CNc2cc(C)nc3ccc(OC)cc23)cc1 | 24.6%
COc1ccc(C(=O)/C=C/c2cc3ccccc3[nH]c2=O)cc1 | -31% (active)
COc1ccc(C(=O)/C=C/c2c[n+](=O)c3ccc(F)cc3n2[O-])cc1 | 109%
COc1cc(C2C(C(=O)c3cccs3)=C(O)C(=O)N2CCN2CCOCC2)cc(OC)c1OC (stereo not given) | 92.2%
Cc1ccc2cnc(N)c(C#Cc3cncc(C(=O)Nc4ccc(CN5CCN(C)CC5)c(C(F)(F)F)c4)c3)c2c1 | -71% (active)
CCN(CC)CCCC(C)Nc1ccnc2c(OC)cccc12 (stereo not given) | 104%
CCCCCN(CCCCC)CCC[C@@H](C)[C@H]1CC[C@H]2[C@@H]3[C@H](OCCCN)C[C@@H]4C[C@H](OCCCN)CC[C@]4(C)[C@H]3C[C@H](OCCCN)[C@]12C | 28.8%
NS(=O)(=O)N(c1cc(C(F)(F)F)cc(C(F)(F)F)c1)C1CCN(Cc2ccc(F)cc2)CC1 | 43.2%
CSc1nc(NCCCNc2ccnc3cc(Cl)ccc23)cc(-c2ccccc2)n1 | 73.5%
c1ccc(CSc2ncnc3nc[nH]c23)nc1 | 82.7%

Compound | growth
Nc1nc2ccc(-c3nc4ccc5[nH]ncc5c4c4c3CCC4)cc2s1 | -29.4% (active)
Cc1cccc(NC(=O)c2sc3nc4c(cc3c2N)C(=O)CCC4)c1 | 11.7%
O=C(Nc1cccc2[nH]c(C(F)(F)F)nc12)c1ccc(Br)cc1F | -7.83% (active)
O=C(Nc1ccc(F)cc1)Nc1ccc(CCO)cc1 | 93.8%
CCCCCC(=O)N(CCCC)CCCC | 97.6%
CCCCNc1ccc2c3c1cccc3c(=O)n1c3ccccc3nc21 | 71.9%
CC(=O)C1=C(O)C=C2Oc3c(C(=O)/C=C/c4cc(Cl)cc(Cl)c4)c(O)c(C)c(O)c3[C@]2(C)C1=O | -52.2% (active)
CN1CCN(Cc2ccc(NC(=O)c3[nH]ncc3Nc3ncnc4sccc34)cc2)CC1 | 14%
COc1ccc2[nH]c(=O)c(/C=C/C(=O)c3ccc(Nc4nccc(-c5ccc6ccccc6c5)n4)cc3)cc2c1 | 99.5%
CCOC(=O)c1cnc2ccc(OC)cc2c1Nc1cccc(S(=O)(=O)NC)c1 | 99.8%
CCOC(=O)c1c2ncccc2n2c(=O)n(-c3ccc(Cl)cc3)nnc12 | 71.1%
CCCCCCCCCCCCCCCC(=O)OCC1OC(n2cnc3c(=S)nc(N)[nH]c32)C(OC(=O)CCCCCCCCCCCCCCC)C1OC(=O)CCCCCCCCCCCCCCC (stereo not given) | 66.1%
CCCCCCCCCCCCCCCCCCSC1=CC(=O)C(OC)=C(OC)C1=O | 94.5%
ClC1=C2NC=NC2n2c(nnc2-c2ccc(Cl)cc2)N1 (stereo not given) | 73.2%
CN(CC(=O)N(Cc1ccc(C2CCCCC2)cc1)c1ccc(C(=O)NO)cc1)S(=O)(=O)c1c(F)c(F)c(F)c(F)c1F | 45.3%
CCOC(=O)C(=Cc1ccccc1F)C(=O)OCC | 65.2%
CCOC(=O)c1nc(Nc2cc(C)[nH]n2)c2ccccc2n1 | 92.2%
CCCCCCCCCCCCNC(=O)[C@H]1CSC(c2ccc(OC)c(F)c2)N1 (stereo not given in full) | -73.5% (active)
CC(C)n1cc2c(N)ncnc2n1 | 99.3%
COc1ccc(/C=N\NC(=O)CN2CCN(c3cc4c(cc3F)c(=O)c(C(=O)N/N=C/c3ccc(OC)cc3)cn4C3CC3)CC2)cc1 | 73.8%
